Experimental findings from PubChem BioAssay (NCATS) are described below.

Assay [1] in a line: qHTS of pediatric cancer cell lines to identify multiple opportunities for drug repurposing: Primary screen for SK-N-MC cells (AID 1347093). Also: potency is read from the fitted curve at half-maximal effect. The gist of the method: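 Metabolically active cells were quantified by ATP-dependent luminescence (CellTiter-Glo, 15 min at room temperature) following 48 h treatment. Cells had been plated at 500-1,000 per well and settled for 5 h beforehand.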
(qHTS replaces the single test concentration by a dilution series.)

The nature of assay [2]: qHTS of pediatric cancer cell lines to identify multiple opportunities for drug repurposing: Primary screen for BT-37 cells (AID 1347094). Also: potency is read from the fitted curve at half-maximal effect. The gist of the method: (§1)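 Plated cells (500-1,000 per well, growth media) were allowed to settle for 5 hours, treated with compound dilutions for 48 hours, then lysed with CellTiter-Glo for 15 min at room temperature before luminescence reading.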

The nature of assay [3]: qHTS of pediatric cancer cell lines to identify multiple opportunities for drug repurposing: Primary screen for U-2 OS cells (AID 1347096). Also: nearly all actives have a fitted effect of over 50% in size. Also: potency is read from the fitted curve at half-maximal effect. The gist of the method: (§2)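 Viability after 48 h compound treatment at 37C, 500-1,000 cells/well, read as ATP luminescence with CellTiter-Glo. Primary screens used 11-point (MIPE, 0.78 nM-46 µM) or 8-point (NPC, 0.59 nM-46 µM) final concentrations; follow-up screens used 11-point dilutions.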

A short description of assay [4]: qHTS of pediatric cancer cell lines to identify multiple opportunities for drug repurposing: Primary screen for Saos-2 cells (AID 1347097). Also: nearly all actives have a fitted effect of over 40% in size. Also: potency is read from the fitted curve at half-maximal effect. The gist of the method: as §1
A short description of assay [5]: qHTS of pediatric cancer cell lines to identify multiple opportunities for drug repurposing: Primary screen for SK-N-SH cells (AID 1347098). Also: nearly all actives have a fitted effect of over 65% in size. Also: potency is read from the fitted curve at half-maximal effect. The gist of the method: (§3)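 Cells (500-1,000/well) rested 5 h, then received compounds for 48 h; metabolically active cells were measured by CellTiter-Glo luminescence. Final concentrations spanned up to 46 µM (MIPE, 11-point) or 0.59 nM-46 µM (NPC, 8-point) in primary screens, 11-point in follow-ups.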

Assay [6] can be described thus: qHTS of pediatric cancer cell lines to identify multiple opportunities for drug repurposing: Primary screen for NB1643 cells (AID 1347099). Also: nearly all actives have a fitted effect of over 50% in size. Also: potency is read from the fitted curve at half-maximal effect. The gist of the method: as §1
Assay [7] is described as follows: qHTS of pediatric cancer cell lines to identify multiple opportunities for drug repurposing: Primary screen for LAN-5 cells (AID 1347100). Also: potency is read from the fitted curve at half-maximal effect. The gist of the method:
as §2

Assay [8] can be described thus: qHTS of pediatric cancer cell lines to identify multiple opportunities for drug repurposing: Primary screen for Rh18 cells (AID 1347102). Also: nearly all actives have a fitted effect of over 65% in size. Also: potency is read from the fitted curve at half-maximal effect. The gist of the method:
as §2

Assay [9] is described as follows: qHTS of pediatric cancer cell lines to identify multiple opportunities for drug repurposing: Primary screen for RD cells (AID 1347104). Also: nearly all actives have a fitted effect of over 55% in size. Also: potency is read from the fitted curve at half-maximal effect. The gist of the method: as §1
The nature of assay [10]: qHTS of pediatric cancer cell lines to identify multiple opportunities for drug repurposing: Primary screen for MG 63 (6-TG R) cells (AID 1347105). Also: nearly all actives have a fitted effect of over 50% in size. Also: potency is read from the fitted curve at half-maximal effect. The gist of the method: as §1
Assay [11] is described as follows: qHTS of pediatric cancer cell lines to identify multiple opportunities for drug repurposing: Primary screen for control Hh wild type fibroblast cells (AID 1347106).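 Also: series mostly up to about 46 µM; a drop in luminescence marks cytotoxicity and a rise apparent proliferation; nearly all actives have a fitted effect of over 55% in size.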 The gist of the method:
as §2

The nature of assay [12]: qHTS of pediatric cancer cell lines to identify multiple opportunities for drug repurposing: Primary screen for Rh30 cells (AID 1347107). Also: nearly all actives have a fitted effect of over 75% in size. Also: potency is read from the fitted curve at half-maximal effect. The gist of the method: as §2
A short description of assay [13]: qHTS of pediatric cancer cell lines to identify multiple opportunities for drug repurposing: Primary screen for BT-12 cells (AID 1347101). Also: nearly all actives have a fitted effect of over 25% in size. Also: potency is read from the fitted curve at half-maximal effect. The gist of the method:
as §3

Assay [14] in a line: qHTS of pediatric cancer cell lines to identify multiple opportunities for drug repurposing: Primary screen for Rh41 cells (AID 1347108). Also: nearly all actives have a fitted effect of over 70% in size. Also: potency is read from the fitted curve at half-maximal effect. The gist of the method:
as §1

A short description of assay [15]: qHTS of pediatric cancer cell lines to identify multiple opportunities for drug repurposing: Primary screen for OHS-50 cells (AID 1347103). Also: nearly all actives have a fitted effect of over 40% in size. Also: potency is read from the fitted curve at half-maximal effect. The gist of the method: as §3
Assay [16] can be described thus: qHTS of pediatric cancer cell lines to identify multiple opportunities for drug repurposing: Primary screen for NB-EBc1 cells (AID 1347095). The gist of the method: as §1
A short description of assay [17]: qHTS of pediatric cancer cell lines to identify multiple opportunities for drug repurposing: Confirmatory screen for NB1643 cells (AID 1347109). Also: potency is read from the fitted curve at half-maximal effect; nearly all actives have a fitted effect of over 45% in size. The gist of the method: as §2
A short description of assay [18]: qHTS of pediatric cancer cell lines to identify multiple opportunities for drug repurposing: Confirmatory screen for A673 cells (AID 1347110). Also: potency is read from the fitted curve at half-maximal effect; nearly all actives have a fitted effect of over 65% in size. The gist of the method: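 Cells plated at 500-1,000/well were treated five hours later with multi-point dilutions up to 46 µM final. After two days, CellTiter-Glo was added and luminescence read.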
A short description of assay [19]: qHTS of pediatric cancer cell lines to identify multiple opportunities for drug repurposing: Confirmatory screen for SK-N-MC cells (AID 1347111).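 Also: potency is read from the fitted curve at half-maximal effect; cells exposed to compound for 48 h before the readout; nearly all actives have a fitted effect of over 70% in size.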 As to conditions: SK-N-MC cell viability. The gist of the method: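 SK-N-MC cells at 500-1,000 cells/well in growth media were pre-incubated 5 h, then exposed to compounds at 11-point dilutions for 48 h at 37 degrees C, 5% CO2. Viability was read as CellTiter-Glo luminescence.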

Assay [20] is described as follows: qHTS of pediatric cancer cell lines to identify multiple opportunities for drug repurposing: Confirmatory screen for BT-12 cells (AID 1347112). Also: potency is read from the fitted curve at half-maximal effect; nearly all actives have a fitted effect of over 55% in size. The gist of the method: as §2

Results filed as inconclusive are left out. Active and inactive are the calls of the source. Calls follow the shape of the dose curve; as a rule, active = well fitted curve in the direction sought with a large enough effect; inconclusive = small, poorly fitted or top-dose-only effect, or another doubt; inactive = no such curve, though single readings can be large; an effect the other way counts as inactive or inconclusive.

Consider `NC(N)=NC(=O)Cc1c(Cl)cccc1Cl`, for which the Potency entry in [1], in [2], in assay [3], in [4], in assay [5] and in [6] was “inactive” in each case. Further, the Potency result in [7], in assay [8], in assay [9], in assay [10] and in assay [12] was “inactive” throughout. Further, the call in [11] was inactive.
`O=c1[nH]c(=O)n([C@H]2C[C@H](O)[C@@H](CO)O2)cc1Br`: the Potency entry in assay [1], in assay [2], in assay [4], in assay [5], in assay [6] and in assay [7] was “inactive” each time. For the same compound, the Potency entry in assay [13], in assay [8], in assay [9], in assay [10], in assay [12] and in assay [14] was “inactive” throughout.
In the case of `C[C@H](CS)C(=O)N1CCC[C@H]1C(=O)O`, the Potency entry in [1], in [2], in assay [4], in [5], in [6] and in assay [7] was “inactive” each time. For the same compound, the Potency result in assay [13], in [8], in assay [15], in [9], in [10] and in assay [12] was “inactive” throughout. In addition, the Potency entry in [14] is “inactive”. For the same compound, the result in assay [11] was inactive.
With `OC(CCN1CCCCC1)(c1ccccc1)C1CCCCC1` (stereo not drawn), the Potency entry in assay [1], in [6], in [7], in assay [8], in [10] and in [14] was “inactive” in each case. For the same compound, the compound was classed as inactive in assay [11].
With `CC(=O)[C@]1(O)Cc2c(O)c3c(c(O)c2[C@@H](O[C@H]2C[C@H](N)[C@H](O)[C@H](C)O2)C1)C(=O)c1ccccc1C3=O`, the Potency in assay [1] was 237 nM (active); in assay [2], 174 nM (active); in assay [3], 6680 nM (active); in assay [4], 3350 nM (active); in assay [5], 433 nM (active); in assay [6], 376 nM (active). For the same compound, the Potency was 550 nM (active) in [13]; 422 nM (active) in [8]; 1100 nM (active) in [15]; 1060 nM (active) in assay [9]; 2110 nM (active) in assay [10]; 841 nM (active) in [14]. Moreover, the Potency result in assay [12] is “inactive”.
Regarding `CN(C)CC[C@@H](c1ccc(Br)cc1)c1ccccn1`, the Potency entry in [1], in [2], in assay [3], in assay [4], in [5] and in assay [6] was “inactive” each time. The Potency entry in assay [7], in assay [13], in assay [8], in assay [9], in [10] and in assay [12] was “inactive” throughout. Moreover, the call in assay [11] was inactive.
On to `Cc1nnc(SCC2=C(C(=O)O)N3C(=O)[C@@H](NC(=O)Cn4cnnn4)[C@H]3SC2)s1`, for which the Potency entry in [1], in assay [2], in [4], in [5], in assay [6] and in [7] was “inactive” throughout. Further, the Potency entry in [13], in [8], in assay [9] and in [10] was “inactive” throughout. Further, the compound was classed as inactive in assay [11].
For the compound `CCCCNC(=O)NS(=O)(=O)c1ccc(C)cc1`, the Potency entry in [2], in assay [16], in assay [3], in [4], in [5] and in assay [6] was “inactive” throughout. Besides, the Potency result in assay [7], in [13], in assay [8], in [15], in [9] and in assay [10] was “inactive” throughout. Besides, the Potency result in [12] and in assay [14] was “inactive” throughout.
Turning to `O=C1CC2(CCCC2)CC(=O)N1CCCCN1CCN(c2ncccn2)CC1`, the Potency entry in [1], in [2], in [3], in assay [4], in assay [5] and in [6] was “inactive” throughout. Moreover, the Potency result in assay [7], in assay [13], in [8], in assay [9], in [10] and in assay [12] was “inactive” in each case. In addition, the Potency result in assay [14] was “inactive”.
Turning to `C[n+]1cc2c3c(ccc2c2ccc4cc5c(cc4c21)OCO5)OCO3`, the Potency in assay [1] is 1300 nM (active); in [2], 2130 nM (active); in assay [4], 4110 nM (active); in [5], 1500 nM (active); in assay [6] it was 1160 nM (active); in assay [7], 1160 nM (active). Moreover, the Potency in assay [13] is 1690 nM (active); in [8] it was 2060 nM (active); in assay [15], 2130 nM (active); in assay [9], 1840 nM (active); in assay [10] it was 2310 nM (active); in assay [12], 2590 nM (active). For the same compound, the Potency in assay [14] was 2590 nM (active); in assay [17], 1020 nM (active); in [18], 1150 nM (active); in [19], 1290 nM (active); in assay [20], 3230 nM (active).
For `Nc1ncn([C@@H]2O[C@H](CO)[C@@H](O)[C@H]2O)c(=O)n1`, the Potency was 21100 nM (active) in assay [1]; 12300 nM (active) in assay [2]; 7500 nM (active) in assay [6]; 8710 nM (active) in assay [13]; 8410 nM (active) in assay [9]. For the same compound, the Potency result in [10] and in assay [12] was “inactive” throughout.
Turning to `CN(C)CCN(Cc1cccs1)c1ccccn1`, the Potency result in assay [1], in assay [2], in [3], in assay [4], in assay [5] and in assay [6] was “inactive” each time. The Potency result in [7], in assay [13], in [8], in assay [9], in assay [10] and in [12] was “inactive” each time. Also, in [14], the Potency result is “inactive”. In assay [11], the result was inactive.
For the compound `COc1cc2c(cc1OC)-c1cc(=Nc3c(C)cc(C)cc3C)n(C)c(=O)n1CC2`, the Potency in [1] is 4220 nM (active); in assay [15] it was 21900 nM (active); in assay [9], 23700 nM (active). Besides, the Potency entry in assay [8] and in assay [12] was “inactive” in each case. In [11], the outcome was inactive.
